Composite z-score and composite Z-score data for 16 compounds are collected here from PubChem BioAssay.

Calls of active or inactive are those of the source.

For one experiment, the target named is Albumin (Bos taurus) (UniProt P02769). Put plainly: compounds binding labelled BSA control protein – biochemical, small-molecule microarray, Alexa647 label, 635/667 nm fluorescence, artefact control for SMM control protein annotation, profiling panel (AID 1118).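 Further: score merges 667 nm emission intensity and signal-to-noise per printed compound spot.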 The conditions noted are these: BSA-A647 binding, fluorescence 635 nm, higher = more signal.
Sequence of Albumin (Bos taurus) (P02769 whole entry, looked up): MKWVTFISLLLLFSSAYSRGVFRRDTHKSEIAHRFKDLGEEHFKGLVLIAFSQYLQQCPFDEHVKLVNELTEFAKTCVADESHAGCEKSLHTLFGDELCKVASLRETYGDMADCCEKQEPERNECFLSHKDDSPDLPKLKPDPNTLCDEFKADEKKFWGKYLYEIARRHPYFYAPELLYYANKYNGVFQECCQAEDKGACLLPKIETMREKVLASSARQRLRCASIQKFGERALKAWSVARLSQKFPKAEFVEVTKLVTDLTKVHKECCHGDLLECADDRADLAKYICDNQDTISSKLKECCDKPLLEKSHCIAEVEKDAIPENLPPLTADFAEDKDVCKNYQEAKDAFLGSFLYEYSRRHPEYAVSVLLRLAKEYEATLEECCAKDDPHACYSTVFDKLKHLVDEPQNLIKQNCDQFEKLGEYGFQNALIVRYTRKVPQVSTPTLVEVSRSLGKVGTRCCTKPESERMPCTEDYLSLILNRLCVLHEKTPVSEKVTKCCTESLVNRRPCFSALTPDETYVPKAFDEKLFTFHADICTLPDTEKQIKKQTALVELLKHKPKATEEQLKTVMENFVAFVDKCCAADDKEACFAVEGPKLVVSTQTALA
Experiment [1] can be described thus: probe aXIP binding to arrayed compounds – biochemical, NeuroSMM set, 635/667 nm fluorescence, primary screen (AID 1119).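 Further: probe is the protein aXip251-270 applied at 1 µg/mL to compound-printed slides; binding of probe to printed compounds measured as 667 nm fluorescence plus signal to noise.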 Conditions: small-molecule microarray, higher = more signal, called active from +8 up or from −8 down.
Experiment [2] is described as follows: probe aNOTCH3 binding on compound microarray – biochemical, small-molecule microarray, 635/667 nm fluorescence, primary screen (AID 1120).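 Further: probe is a biotin-tagged antibody raised against NOTCH3 rather than NOTCH3 protein; score merges spot fluorescence near 667 nm with spot signal to noise.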 Conditions: higher = more signal.
Experiment [3] is described as follows: probe aNOTCH2 binding on compound microarray – biochemical, small-molecule microarray, 635/667 nm fluorescence, primary screen (AID 1121).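 Further: score merges feature fluorescence read at 667 nm with its signal to noise.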 The conditions noted are these: higher = more signal.
For experiment [4], the target named is Carbonic anhydrase 2 (Homo sapiens) (UniProt P00918). Briefly: compounds binding carbonic anhydrase 2 – biochemical, small-molecule microarray, Alexa647-labelled CAII, profiling panel (AID 1122). Conditions: CAII-A647 binding fluorescence, higher = more signal.
Experiment [5] can be described thus: COS7 lysate on small-molecule microarray, probe aHis, 635 nm (AID 1123).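 Further: z-score combines 667nm fluorescence intensity with signal-to-noise per printed compound spot.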 The conditions noted are these: COS7 cell lysate, fluorescence, higher = more signal.
Experiment [6] can be described thus: probe aLAP1 signal on lysate-treated microarray – cell lysate, small-molecule microarray, COS7 lysate, primary screen (AID 1124).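 Further: lysate comes from COS7 cells expressing LAP1 and is applied at 0.3 µg/mL; score merges spot fluorescence near 667 nm with signal-to-noise over triplicate slides.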 The conditions noted are these: probe aLAP1, fluorescence, higher = more signal.
For a further experiment, the system named is Sam68 (KHDRBS1). Put plainly: compounds binding KHDRBS1 protein – biochemical, small-molecule microarray, 635 nm fluorescence, primary screen (AID 1125).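 Further: score merges 667 nm channel intensity with signal to noise over triplicate slides.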 Conditions: higher = more signal.
The test system of experiment [7] is Chordin-like protein 2 (CHRDL2). Put plainly: compounds binding chordin-like 2 – biochemical, small-molecule microarray, 635 nm fluorescence, primary screen (AID 1126).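 Further: printed compound slides probed with Chrdl2 protein at 4 µg/mL for 1 h at 4 C; score merges 667 nm emission intensity with signal to noise over three replicate slides.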 The conditions noted are these: fluorescence 635 nm, higher = more signal.
Experiment [8] deals with Concanavalin-A (Canavalia ensiformis) (UniProt P02866). Put plainly: compounds binding concanavalin A lectin – biochemical, small-molecule microarray, Alexa647 label, 635 nm, artefact control for SMM control protein annotation, primary screen (AID 1127).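 Further: z combines 667 nm emission intensity with signal-to-noise across three replicate slides.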 Conditions: ConA-A647 binding fluorescence, higher = more signal.
Sequence of Concanavalin-A (Canavalia ensiformis) (P02866 whole entry, looked up): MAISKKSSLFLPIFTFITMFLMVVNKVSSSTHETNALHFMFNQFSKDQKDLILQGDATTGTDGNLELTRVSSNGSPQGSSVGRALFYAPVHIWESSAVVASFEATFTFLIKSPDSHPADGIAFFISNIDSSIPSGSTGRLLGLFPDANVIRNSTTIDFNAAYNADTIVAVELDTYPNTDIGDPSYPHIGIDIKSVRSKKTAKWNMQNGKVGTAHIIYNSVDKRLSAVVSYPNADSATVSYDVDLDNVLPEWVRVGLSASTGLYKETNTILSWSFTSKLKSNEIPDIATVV

Take `COc1ccc([Si](C)(C)[C@@H]2[C@@H](CCO)O[C@]3(C(=O)N(Cc4ccc(N5CCCCC5=O)cc4)c4ccccc43)[C@H]2C)cc1`: the composite z-score was 0.116 in the experiment with Albumin (Bos taurus); 0.033 in experiment [2]; -0.0515 in [3]; 0.304 in experiment [4]; 0.828 in experiment [5]; 0.503 in [6]. Further, the composite z-score in the experiment with Sam68 (KHDRBS1) worked out at 1.31; in experiment [7] it was 0.507; in experiment [8], 1.12. In experiment [1], the composite Z-score is 0.385 (inactive).
As to `O=C1C2C=CC(C(O)c3ccc(F)cc3)N(n3cnnc3)C2C(=O)N1Cc1ccccc1` (stereo not given), the composite z-score with Albumin (Bos taurus) is -0.224; in [2], 0.0065; in experiment [3] it was -0.14; in experiment [4], 0.561; in [5] it was 0.747; in experiment [6], -0.138. Besides, the composite z-score is -0.256 with Sam68 (KHDRBS1), -0.62 in [7] and -0.129 in experiment [8]. Further, in [1], the composite Z-score is 0.878 (inactive).
As to `CCOC(=O)C[C@H]1[C@H](OC(=O)c2cc3ccccc3oc2=O)[C@@H](NC(=O)c2ccc(-c3ccccc3)cc2)c2cc(OCCCO)ccc2N1C(=O)c1ccc2ccccc2n1`, the composite z-score with Albumin (Bos taurus) is 0.111; in [2] it was 0.0864; in [3] it was -0.147; in experiment [4], 0.4; in experiment [5] it was 0.837; in experiment [6], 0.205. Moreover, the figures for the composite z-score (in the experiment on Sam68 (KHDRBS1); in experiment [7]; in experiment [8]) were 1.32, 0.492 and 0.708, respectively. Further, in experiment [1], the composite Z-score is 0.6 (inactive).
`COC(=O)c1nc2oc1CC[C@@H](CO)NC(=O)N(C)Cc1cnnn1C[C@H](Cc1ccccc1)NC2=O`: the composite z-score in the experiment with Albumin (Bos taurus) is 0.771; in [2] it was -0.182; in experiment [3], -0.167; in experiment [4] it was 0.853; in [5] it was 0.205; in experiment [6], 0.321. Besides, the composite z-score in the experiment on Sam68 (KHDRBS1) is -0.0671; in experiment [7], -0.873; in experiment [8], -0.343. Moreover, in [1], the composite Z-score was 0.15 (inactive).
In the case of `Cn1cccc1C(O)C1C=CC2C(=O)NC(=O)C2N1Nc1ccc(Cl)cc1Cl` (stereo not given), the composite z-score with Albumin (Bos taurus) was determined as 1.04; in experiment [2], 0.569; in experiment [3] it was 0.403; in experiment [4], 0.731; in experiment [5], 2.79; in experiment [6], 1.26. Further, the composite z-score is 1.29 in the experiment on Sam68 (KHDRBS1), -0.851 in [7] and 1.21 in experiment [8]. Also, in experiment [1], the composite Z-score was 0.589 (inactive).
In the case of `CN1C(=O)C2C=CC(C(O)c3cccc4ccccc34)N(N3CCCCC3)C2C1=O` (stereo not given), the composite z-score amounted to 0.918 with Albumin (Bos taurus); 0.246 in [2]; 0.0502 in experiment [3]; 0.586 in experiment [4]; 2.75 in experiment [5]; 0.59 in [6]. The composite z-score was 1.31 with Sam68 (KHDRBS1), -0.227 in [7] and 1.17 in experiment [8]. Moreover, in experiment [1], the composite Z-score is 0.353 (inactive).
`CC(=O)NCCCC[C@@H]1NC(=O)[C@H]2C[C@@H](C(=O)NCCCC[N+](C)(C)C)[C@@H](c3cccc(OCCO)c3)N2C1=O`: the composite z-score in the experiment with Albumin (Bos taurus) was -1.1; in experiment [2], 0.204; in experiment [3], -0.0974; in experiment [4] it was 0.704; in [5], 1.75; in [6] it was 1.16. In addition, the composite z-score in the experiment with Sam68 (KHDRBS1) is 0.719; in experiment [7], 1.49; in [8], 1.1. The composite Z-score in experiment [1] was 2.16 (inactive).
In the case of `NCCCCCNC(=O)[C@@H]1C[C@@H]2C(=O)NCC(=O)N2[C@@H]1c1cccc(OCCO)c1`, the composite z-score is 0.411 in the experiment with Albumin (Bos taurus); 0.154 in experiment [2]; -0.0366 in [3]; 0.443 in [4]; 0.506 in [5]; 0.954 in experiment [6]. In addition, the composite z-score was 1.32 in the experiment on Sam68 (KHDRBS1), 0.788 in [7] and 1.17 in experiment [8]. Further, the composite Z-score in [1] was 0.401 (inactive).
For the compound `Cc1ccc(S[C@]2(C(=O)NCC(F)(F)F)CC(=O)N(C3CCCCC3)[C@@H]2c2ccc(CO)cc2I)cc1`, the composite z-score with Albumin (Bos taurus) was 0.488; in experiment [2], -0.046; in [3], -0.108; in experiment [4], 0.369; in [5], 2.01; in experiment [6] it was 0.159. Besides, the composite z-score with Sam68 (KHDRBS1) was 1.3; in experiment [7], 0.0471; in experiment [8], 0.955. In addition, in [1], the composite Z-score was -0.132 (inactive).
Turning to `COCCCNC(=O)[C@@]1(Sc2ccc(C)cc2)CC(=O)N(C2CCCCC2)[C@@H]1c1ccc(CO)cc1`, the composite z-score with Albumin (Bos taurus) was -0.111; in [2], -0.337; in experiment [3], -0.12; in experiment [4], 0.71; in experiment [5] it was 1.62; in [6] it was 1.21. The composite z-score in the experiment on Sam68 (KHDRBS1) is -0.281; in experiment [7] it was -0.975; in experiment [8], -0.305. The composite Z-score in experiment [1] was -0.513 (inactive).
As for `Cc1ccc(S[C@]2(C(=O)O)CC(=O)N(C3Cc4ccccc4C3)[C@@H]2c2ccc(CO)cc2)cc1`, the composite z-score in the experiment with Albumin (Bos taurus) was 0.0322; in experiment [2] it was -0.102; in [3], -0.057; in experiment [4] it was 0.727; in experiment [5], 2.65; in [6] it was 0.826. For the same compound, the results for the composite z-score (in the experiment on Sam68 (KHDRBS1); in [7]; in [8]) were 0.667, -1.8 and -0.458, respectively. Also, in experiment [1], the composite Z-score is 0.736 (inactive).
As for `C[N+](C)(C)CCCC[C@@H]1NC(=O)[C@H]2C[C@@H](C(=O)NCCCCCCN)[C@@H](c3ccc(O)cc3)N2C1=O`, the composite z-score is 0.98 in the experiment with Albumin (Bos taurus); 0.201 in [2]; 0.14 in experiment [3]; 0.685 in experiment [4]; 1.08 in experiment [5]; -0.186 in experiment [6]. The composite z-score in the experiment with Sam68 (KHDRBS1) is 1.23; in [7], -0.117; in [8], 1.13. Also, the composite Z-score in experiment [1] was 0.289 (inactive).
As for `CCOC(=O)C[C@H]1[C@H](OC(=O)c2ccccc2-c2ccccc2)[C@@H](NC(=O)C2CCCCC2)c2cc(OCCCO)ccc2N1C(=O)Cc1ccc(OC)cc1`, the composite z-score with Albumin (Bos taurus) was 0.0179; in experiment [2], -0.046; in [3], -0.122; in experiment [4] it was 0.0935; in [5], 0.0644; in experiment [6], 0.0035. Further, the values for the composite z-score (with Sam68 (KHDRBS1); in experiment [7]; in [8]) were -0.0019, -0.292 and 0.0384, respectively. In experiment [1], the composite Z-score was -0.483 (inactive).
`COc1ccc(C#Cc2ccc3c(c2)[C@]2(C(=O)N3)[C@H](c3ccc(O)cc3)N3[C@H](c4ccccc4)[C@H](c4ccccc4)OC(=O)[C@H]3[C@@H]2C(=O)O)cc1`: the composite z-score in the experiment with Albumin (Bos taurus) turned out to be 0.496; in experiment [2], 0.277; in experiment [3] it was 0.163; in [4], 0.614; in [5] it was 1.23; in [6], 0.483. The composite z-score in the experiment with Sam68 (KHDRBS1) came to 0.964; in experiment [7], 0.111; in experiment [8], 0.868. Also, the composite Z-score in experiment [1] was 0.708 (inactive).
Consider `C[N+](C)(C)CCCCCCNC(=O)[C@H]1C[C@H]2C(=O)N[C@@H](Cc3ccccc3)C(=O)N2[C@H]1c1ccc(O)cc1`, for which the composite z-score is -0.459 with Albumin (Bos taurus); -0.0471 in [2]; -0.137 in experiment [3]; 0.4 in [4]; 1.05 in experiment [5]; 0.0686 in [6]. Besides, the figures for the composite z-score (in the experiment with Sam68 (KHDRBS1); in [7]; in [8]) were 0.479, 1.37 and 0.547, respectively. Further, the composite Z-score in [1] is -0.505 (inactive).
On to `COc1ccc([Si](C)(C)[C@H]2[C@H](CCn3cc([C@H](O)c4ccccc4)nn3)O[C@@]3(C(=O)N(Cc4ccc(N5C(=O)c6cccc7cccc5c67)cc4)c4ccccc43)[C@@H]2C)cc1`, for which the composite z-score with Albumin (Bos taurus) was -0.601; in experiment [2], -0.165; in experiment [3], -0.14; in [4] it was 0.193; in experiment [5] it was 0.769; in experiment [6], 0.838. The composite z-score in the experiment with Sam68 (KHDRBS1) was 0.131; in experiment [7], -0.803; in [8], 0.115. In addition, in [1], the composite Z-score was 0.389 (inactive).
